Legend:
Assay in all cases: log2 ratio of Biotin-Ahx-Ub-VS probe labelling (fragment/DMSO); higher = less target engagement (more negative = stronger competition), active = hit call of the paper (q ≤ 0.05, log2 ratio ≤ -1)
Settings in all cases: compound concentration: 200 uM; treatment time: 3 h
[1] = target: USP9X (UniProt Q93008)
Summary of the method: (§1)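 In triplicate, 495 µg of HEK293T lysate per sample was incubated with fragment at 200 µM or vehicle for 3 h. Biotin-Ahx-Ub-VS was then added to 0.5 µM final for 1 h, and labelled DUBs were captured with NeutrAvidin, digested with LysC and trypsin, and measured by diaPASEF LC-MS/MS. Data are average log2 fragment/vehicle ratios by unpaired t-test from global-median-normalised Spectronaut label-free quantities, restricted to proteins with ≥2 unique peptides.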

[2] = target: UniProt O00487
Summary of the method: as §1

[3] = target: UniProt O00507
Summary of the method: as §1

[4] = target: UniProt P51784
Summary of the method: as §1

[5] = target: T1, UniProt Q5T2D3
T1 sequence (whole entry): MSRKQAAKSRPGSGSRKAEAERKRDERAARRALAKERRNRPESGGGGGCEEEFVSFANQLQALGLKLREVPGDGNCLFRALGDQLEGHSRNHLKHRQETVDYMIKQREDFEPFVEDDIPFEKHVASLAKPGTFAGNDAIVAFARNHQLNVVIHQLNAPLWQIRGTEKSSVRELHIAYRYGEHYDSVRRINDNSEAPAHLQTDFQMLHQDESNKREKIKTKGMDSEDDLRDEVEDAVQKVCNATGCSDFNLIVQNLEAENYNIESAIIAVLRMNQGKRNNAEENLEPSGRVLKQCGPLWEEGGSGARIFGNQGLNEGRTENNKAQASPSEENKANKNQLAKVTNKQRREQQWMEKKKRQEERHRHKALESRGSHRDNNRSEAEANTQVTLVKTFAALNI
Summary of the method: as §1

[6] = target: T2, UniProt Q8TE49
T2 sequence (whole entry): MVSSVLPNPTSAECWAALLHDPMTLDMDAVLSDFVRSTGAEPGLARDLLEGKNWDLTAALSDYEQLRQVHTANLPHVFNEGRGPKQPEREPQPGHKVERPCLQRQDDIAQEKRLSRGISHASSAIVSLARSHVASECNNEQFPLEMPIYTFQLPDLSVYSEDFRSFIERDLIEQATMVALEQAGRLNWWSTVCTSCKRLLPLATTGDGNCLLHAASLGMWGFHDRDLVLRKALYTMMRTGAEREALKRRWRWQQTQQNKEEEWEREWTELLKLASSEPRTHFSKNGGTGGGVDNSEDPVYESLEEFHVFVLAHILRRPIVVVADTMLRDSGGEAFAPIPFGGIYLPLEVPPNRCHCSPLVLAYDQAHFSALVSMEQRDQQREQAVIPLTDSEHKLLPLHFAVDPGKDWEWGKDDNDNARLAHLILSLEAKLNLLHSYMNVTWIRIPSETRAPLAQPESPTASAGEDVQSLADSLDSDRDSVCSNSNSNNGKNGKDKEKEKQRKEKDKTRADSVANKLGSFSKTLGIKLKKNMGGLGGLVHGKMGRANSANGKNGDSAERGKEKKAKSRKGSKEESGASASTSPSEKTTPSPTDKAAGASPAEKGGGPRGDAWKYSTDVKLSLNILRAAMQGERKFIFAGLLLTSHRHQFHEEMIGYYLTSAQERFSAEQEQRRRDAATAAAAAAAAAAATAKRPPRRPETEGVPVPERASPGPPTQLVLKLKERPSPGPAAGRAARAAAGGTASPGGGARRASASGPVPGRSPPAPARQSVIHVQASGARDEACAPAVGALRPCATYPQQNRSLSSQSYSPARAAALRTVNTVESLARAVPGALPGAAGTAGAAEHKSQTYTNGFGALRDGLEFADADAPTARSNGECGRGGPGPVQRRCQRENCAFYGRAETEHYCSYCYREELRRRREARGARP
Summary of the method: as §1

[7] = target: T3, UniProt Q9P2H5
T3 sequence (whole entry): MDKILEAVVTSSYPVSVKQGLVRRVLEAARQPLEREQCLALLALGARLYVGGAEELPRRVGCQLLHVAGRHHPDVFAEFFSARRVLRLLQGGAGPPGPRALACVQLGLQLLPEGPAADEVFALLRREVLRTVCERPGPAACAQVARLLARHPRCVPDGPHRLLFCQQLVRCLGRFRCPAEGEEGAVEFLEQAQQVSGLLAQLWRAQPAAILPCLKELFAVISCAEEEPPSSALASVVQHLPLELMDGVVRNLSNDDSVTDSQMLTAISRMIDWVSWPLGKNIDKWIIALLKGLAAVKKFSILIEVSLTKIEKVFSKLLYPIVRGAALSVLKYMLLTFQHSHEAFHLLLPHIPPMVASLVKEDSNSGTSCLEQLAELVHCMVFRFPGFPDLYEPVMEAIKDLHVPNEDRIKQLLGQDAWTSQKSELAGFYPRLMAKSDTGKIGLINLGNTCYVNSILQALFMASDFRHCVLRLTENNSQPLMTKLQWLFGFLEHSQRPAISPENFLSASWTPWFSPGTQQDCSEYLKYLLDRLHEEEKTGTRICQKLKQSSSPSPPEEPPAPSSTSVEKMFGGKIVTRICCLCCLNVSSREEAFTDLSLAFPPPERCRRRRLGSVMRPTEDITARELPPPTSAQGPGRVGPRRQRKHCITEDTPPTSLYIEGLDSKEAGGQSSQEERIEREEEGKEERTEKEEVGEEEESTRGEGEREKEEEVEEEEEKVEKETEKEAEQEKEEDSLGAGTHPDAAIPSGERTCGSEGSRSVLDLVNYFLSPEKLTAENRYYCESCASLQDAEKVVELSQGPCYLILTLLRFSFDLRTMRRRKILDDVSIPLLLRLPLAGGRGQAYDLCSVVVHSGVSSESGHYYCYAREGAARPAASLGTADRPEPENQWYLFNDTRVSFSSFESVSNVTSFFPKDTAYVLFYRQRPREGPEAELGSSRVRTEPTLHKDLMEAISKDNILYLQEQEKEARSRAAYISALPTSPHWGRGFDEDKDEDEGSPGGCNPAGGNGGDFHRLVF
Summary of the method: as §1

[8] = target: T4, UniProt Q9UGI0
T4 sequence (whole entry): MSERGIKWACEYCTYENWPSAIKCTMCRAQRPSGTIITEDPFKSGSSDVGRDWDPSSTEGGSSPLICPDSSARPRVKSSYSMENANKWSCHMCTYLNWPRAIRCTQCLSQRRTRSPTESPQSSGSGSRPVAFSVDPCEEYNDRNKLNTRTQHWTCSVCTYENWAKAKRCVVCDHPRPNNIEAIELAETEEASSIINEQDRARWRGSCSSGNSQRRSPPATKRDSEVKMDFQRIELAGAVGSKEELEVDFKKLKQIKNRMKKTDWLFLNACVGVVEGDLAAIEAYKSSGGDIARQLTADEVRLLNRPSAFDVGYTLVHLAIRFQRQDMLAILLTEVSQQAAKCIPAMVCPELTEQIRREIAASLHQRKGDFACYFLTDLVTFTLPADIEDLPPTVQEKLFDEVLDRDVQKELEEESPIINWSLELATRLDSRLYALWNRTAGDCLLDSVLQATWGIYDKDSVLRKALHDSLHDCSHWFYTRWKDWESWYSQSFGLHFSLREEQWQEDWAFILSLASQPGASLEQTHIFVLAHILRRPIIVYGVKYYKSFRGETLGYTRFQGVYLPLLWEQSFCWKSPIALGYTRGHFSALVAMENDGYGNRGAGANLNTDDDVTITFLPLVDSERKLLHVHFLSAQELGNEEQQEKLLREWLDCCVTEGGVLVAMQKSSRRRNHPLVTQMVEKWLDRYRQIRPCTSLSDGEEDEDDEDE
Summary of the method: as §1

[9] = target: T5, YOD1 (UniProt Q5VVQ6)
T5 sequence (whole entry): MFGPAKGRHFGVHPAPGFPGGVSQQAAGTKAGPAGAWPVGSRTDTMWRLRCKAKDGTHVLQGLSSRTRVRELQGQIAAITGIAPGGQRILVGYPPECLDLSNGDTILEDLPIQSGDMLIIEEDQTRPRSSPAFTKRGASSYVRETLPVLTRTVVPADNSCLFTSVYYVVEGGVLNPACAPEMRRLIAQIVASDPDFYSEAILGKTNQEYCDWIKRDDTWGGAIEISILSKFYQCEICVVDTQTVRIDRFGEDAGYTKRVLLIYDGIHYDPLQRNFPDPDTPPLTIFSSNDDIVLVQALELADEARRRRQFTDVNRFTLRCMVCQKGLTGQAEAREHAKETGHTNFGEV
Summary of the method: as §1

Measured: log2 ratio of Biotin-Ahx-Ub-VS probe labelling

UniProt O00487, sequence (O00487 whole entry): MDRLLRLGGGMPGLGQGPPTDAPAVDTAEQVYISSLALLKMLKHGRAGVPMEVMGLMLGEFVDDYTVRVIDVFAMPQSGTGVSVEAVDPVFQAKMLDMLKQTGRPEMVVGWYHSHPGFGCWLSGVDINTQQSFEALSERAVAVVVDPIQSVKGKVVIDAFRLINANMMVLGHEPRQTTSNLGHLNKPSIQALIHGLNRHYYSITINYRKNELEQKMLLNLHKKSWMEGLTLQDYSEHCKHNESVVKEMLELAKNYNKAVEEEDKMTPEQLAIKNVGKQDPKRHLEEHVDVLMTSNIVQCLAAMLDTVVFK
UniProt O00507, sequence (O00507 whole entry): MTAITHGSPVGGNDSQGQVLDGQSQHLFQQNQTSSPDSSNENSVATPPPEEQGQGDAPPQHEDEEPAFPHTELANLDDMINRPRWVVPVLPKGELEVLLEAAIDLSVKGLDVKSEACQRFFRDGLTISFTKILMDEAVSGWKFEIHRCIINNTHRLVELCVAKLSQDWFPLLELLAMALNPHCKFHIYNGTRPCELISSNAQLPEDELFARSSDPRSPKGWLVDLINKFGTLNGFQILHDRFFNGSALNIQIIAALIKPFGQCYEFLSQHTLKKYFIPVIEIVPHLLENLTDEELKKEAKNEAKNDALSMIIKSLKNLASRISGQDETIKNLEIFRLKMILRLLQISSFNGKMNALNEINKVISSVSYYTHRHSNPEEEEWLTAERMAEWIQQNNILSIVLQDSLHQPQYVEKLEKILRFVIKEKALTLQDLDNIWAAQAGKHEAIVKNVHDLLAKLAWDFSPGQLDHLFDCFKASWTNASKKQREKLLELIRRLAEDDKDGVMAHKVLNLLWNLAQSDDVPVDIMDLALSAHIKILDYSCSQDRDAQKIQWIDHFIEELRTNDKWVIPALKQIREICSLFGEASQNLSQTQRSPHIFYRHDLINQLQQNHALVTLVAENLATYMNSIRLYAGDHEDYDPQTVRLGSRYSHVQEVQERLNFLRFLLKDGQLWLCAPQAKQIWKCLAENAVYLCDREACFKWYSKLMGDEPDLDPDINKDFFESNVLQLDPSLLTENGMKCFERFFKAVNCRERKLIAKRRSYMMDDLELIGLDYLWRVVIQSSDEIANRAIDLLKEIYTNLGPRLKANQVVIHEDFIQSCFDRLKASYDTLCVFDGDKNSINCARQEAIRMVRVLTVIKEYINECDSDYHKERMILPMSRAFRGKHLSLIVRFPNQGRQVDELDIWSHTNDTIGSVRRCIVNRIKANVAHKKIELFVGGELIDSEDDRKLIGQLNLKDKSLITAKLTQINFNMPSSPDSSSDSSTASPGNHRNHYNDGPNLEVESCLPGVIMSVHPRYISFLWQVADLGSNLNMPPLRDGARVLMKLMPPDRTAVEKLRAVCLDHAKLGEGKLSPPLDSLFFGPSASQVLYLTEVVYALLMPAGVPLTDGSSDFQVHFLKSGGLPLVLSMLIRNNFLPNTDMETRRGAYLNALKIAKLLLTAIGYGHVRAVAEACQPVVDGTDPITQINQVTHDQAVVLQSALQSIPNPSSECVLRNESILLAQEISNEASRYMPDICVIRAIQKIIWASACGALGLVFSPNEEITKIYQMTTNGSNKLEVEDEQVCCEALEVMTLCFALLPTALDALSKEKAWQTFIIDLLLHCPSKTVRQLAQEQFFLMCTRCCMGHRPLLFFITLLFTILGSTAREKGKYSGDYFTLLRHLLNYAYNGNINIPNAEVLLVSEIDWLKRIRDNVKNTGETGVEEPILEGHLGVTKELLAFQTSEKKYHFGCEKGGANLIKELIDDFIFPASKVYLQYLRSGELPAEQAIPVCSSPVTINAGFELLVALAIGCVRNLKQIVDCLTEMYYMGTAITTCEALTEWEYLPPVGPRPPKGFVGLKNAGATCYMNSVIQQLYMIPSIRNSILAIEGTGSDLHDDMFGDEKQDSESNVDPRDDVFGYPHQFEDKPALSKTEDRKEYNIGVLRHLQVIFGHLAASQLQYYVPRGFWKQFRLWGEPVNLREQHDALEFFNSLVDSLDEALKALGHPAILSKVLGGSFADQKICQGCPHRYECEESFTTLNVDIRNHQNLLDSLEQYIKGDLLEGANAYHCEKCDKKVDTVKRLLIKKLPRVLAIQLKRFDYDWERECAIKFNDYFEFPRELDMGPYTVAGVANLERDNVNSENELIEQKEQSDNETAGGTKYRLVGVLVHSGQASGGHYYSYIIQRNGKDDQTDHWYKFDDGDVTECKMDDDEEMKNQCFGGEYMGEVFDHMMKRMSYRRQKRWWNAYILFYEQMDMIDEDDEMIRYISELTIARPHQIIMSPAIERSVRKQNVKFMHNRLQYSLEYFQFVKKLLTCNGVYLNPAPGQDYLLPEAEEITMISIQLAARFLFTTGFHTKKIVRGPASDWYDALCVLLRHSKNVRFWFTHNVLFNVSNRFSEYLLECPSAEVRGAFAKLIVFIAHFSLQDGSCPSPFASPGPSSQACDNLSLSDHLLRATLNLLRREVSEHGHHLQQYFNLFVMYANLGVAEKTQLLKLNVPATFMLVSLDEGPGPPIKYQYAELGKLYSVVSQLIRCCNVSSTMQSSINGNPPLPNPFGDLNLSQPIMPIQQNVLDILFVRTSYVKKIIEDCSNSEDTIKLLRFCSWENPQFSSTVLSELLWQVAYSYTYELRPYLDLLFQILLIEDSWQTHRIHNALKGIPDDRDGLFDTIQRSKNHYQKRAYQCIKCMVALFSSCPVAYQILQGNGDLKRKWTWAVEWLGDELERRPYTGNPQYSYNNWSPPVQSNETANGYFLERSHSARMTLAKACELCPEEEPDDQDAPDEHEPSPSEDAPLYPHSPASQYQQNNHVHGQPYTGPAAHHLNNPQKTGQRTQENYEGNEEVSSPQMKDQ
UniProt P51784, sequence (P51784 whole entry): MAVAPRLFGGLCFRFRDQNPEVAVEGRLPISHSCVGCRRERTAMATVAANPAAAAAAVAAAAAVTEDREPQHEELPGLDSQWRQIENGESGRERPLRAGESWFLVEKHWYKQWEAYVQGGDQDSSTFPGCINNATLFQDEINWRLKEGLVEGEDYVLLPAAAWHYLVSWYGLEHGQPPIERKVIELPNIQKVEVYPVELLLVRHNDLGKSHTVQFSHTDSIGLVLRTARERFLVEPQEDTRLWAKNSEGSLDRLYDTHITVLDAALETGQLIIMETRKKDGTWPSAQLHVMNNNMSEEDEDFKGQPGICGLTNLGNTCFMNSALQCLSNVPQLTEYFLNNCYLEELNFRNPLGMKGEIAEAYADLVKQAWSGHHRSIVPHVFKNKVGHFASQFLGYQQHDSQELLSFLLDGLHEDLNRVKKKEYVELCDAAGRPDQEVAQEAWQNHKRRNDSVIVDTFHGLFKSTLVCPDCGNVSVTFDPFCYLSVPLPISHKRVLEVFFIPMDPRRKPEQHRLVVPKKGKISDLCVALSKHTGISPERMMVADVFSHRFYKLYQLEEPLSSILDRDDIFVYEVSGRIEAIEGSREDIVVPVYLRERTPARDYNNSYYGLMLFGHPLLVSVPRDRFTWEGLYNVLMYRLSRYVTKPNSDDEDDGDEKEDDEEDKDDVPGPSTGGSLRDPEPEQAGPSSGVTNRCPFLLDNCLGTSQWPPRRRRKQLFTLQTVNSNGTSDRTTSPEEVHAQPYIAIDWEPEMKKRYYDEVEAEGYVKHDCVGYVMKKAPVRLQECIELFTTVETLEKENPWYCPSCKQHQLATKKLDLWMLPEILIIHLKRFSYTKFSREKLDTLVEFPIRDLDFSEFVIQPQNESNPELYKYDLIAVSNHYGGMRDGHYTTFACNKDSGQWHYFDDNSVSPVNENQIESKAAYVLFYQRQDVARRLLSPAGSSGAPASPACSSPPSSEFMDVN

Cl.O=C(CCl)NCc1ccnc(Oc2ccccc2F)c1
inactive: [1] -0.17 | [2] 0.13 | [3] -0.125 | [4] 0.0358 | [5] -0.167 | [6] -0.406 | [7] -0.188 | [8] -0.246 | [9] -0.103

— the supplement of paper PMC11732987, “Enantioselective OTUD7B fragment discovery through chemoproteomics screening and high-throughput optimisation” (Communications Chemistry, 2025)
